Structures are written as SMILES. About 100 (3%) of roughly 3,300 compounds were called active. Rule as the data show it: active = inhibition above about 9.5%; inactive = the rest. Not all results are given here.

Consider 90 molecules from PubChem BioAssay AID743258 (The Scripps Research Institute Molecular Screening Center, 2014).

For the experiment, the target named is 1-phosphatidylinositol 4,5-bisphosphate phosphodiesterase gamma-1 (Homo sapiens) (UniProt P19174). Description: human PLCG1 activity blockade – biochemical, fluorescence, counter-screen for PLC-beta3 inhibitor project (AID 743258). As to conditions: purified PLC-gamma1, fluorogenic substrate, at 12.3 µM, active compounds read high. On the technique in general: The purpose of a counterscreen is to sort out artefacts and off-target activity.
1-phosphatidylinositol 4,5-bisphosphate phosphodiesterase gamma-1 (Homo sapiens), sequence (P19174 whole entry, looked up): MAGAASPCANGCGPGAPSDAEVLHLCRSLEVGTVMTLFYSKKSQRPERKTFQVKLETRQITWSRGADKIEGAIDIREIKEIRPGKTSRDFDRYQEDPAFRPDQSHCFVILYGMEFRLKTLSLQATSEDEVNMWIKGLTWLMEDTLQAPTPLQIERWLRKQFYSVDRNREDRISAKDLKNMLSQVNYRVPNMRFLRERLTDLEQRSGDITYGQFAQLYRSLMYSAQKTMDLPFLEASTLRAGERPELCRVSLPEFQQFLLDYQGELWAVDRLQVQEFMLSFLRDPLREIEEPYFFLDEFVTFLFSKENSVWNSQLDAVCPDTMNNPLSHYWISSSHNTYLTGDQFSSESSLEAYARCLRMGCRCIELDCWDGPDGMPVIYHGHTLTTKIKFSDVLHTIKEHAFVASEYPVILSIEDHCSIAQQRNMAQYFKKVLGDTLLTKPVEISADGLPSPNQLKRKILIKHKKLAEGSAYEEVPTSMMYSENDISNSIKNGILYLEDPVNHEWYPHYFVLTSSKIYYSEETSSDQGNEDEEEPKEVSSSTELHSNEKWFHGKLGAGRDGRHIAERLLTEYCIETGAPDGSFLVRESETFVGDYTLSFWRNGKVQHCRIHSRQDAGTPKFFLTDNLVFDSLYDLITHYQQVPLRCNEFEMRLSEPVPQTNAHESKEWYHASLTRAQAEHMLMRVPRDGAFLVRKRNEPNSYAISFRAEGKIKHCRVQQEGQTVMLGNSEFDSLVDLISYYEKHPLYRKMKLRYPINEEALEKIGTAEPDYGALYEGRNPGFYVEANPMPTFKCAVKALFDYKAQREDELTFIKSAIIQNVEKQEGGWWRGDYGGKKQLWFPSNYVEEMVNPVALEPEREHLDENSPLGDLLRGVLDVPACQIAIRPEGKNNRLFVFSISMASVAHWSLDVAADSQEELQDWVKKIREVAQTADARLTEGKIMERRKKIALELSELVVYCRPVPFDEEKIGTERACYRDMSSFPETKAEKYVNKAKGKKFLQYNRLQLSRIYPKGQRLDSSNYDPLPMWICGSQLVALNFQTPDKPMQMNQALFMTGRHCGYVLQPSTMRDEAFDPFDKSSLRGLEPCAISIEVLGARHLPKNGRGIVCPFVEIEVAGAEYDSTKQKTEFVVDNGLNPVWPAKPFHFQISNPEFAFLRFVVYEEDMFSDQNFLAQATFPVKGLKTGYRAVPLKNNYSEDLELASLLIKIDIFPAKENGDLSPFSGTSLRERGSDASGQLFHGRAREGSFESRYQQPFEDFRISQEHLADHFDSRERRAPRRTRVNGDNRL
In the case of `CCCCn1c(SCC(=O)N2CCCC2=O)nc2cc(S(N)(=O)=O)ccc21`, the inhibition (commonly the relative decrease from the control value, in per cent) was -2.51% (inactive). As for `Cc1ccc(C23CC4CC(CC(C(=O)NCC(=O)O)(C4)C2)C3)cc1`, the inhibition is 9.94% (active). With `C=CCOc1ccc(Cl)cc1CNCCCN1CCOCC1` the figure was 2.7% (inactive); with `COc1ccc(/C(C)=N/N2CCOCC2)c(O)c1`, -16.2% (inactive); with `O=C(C1CCCO1)N1CCN(C(=S)Nc2cccc(Cl)c2)CC1` (stereo not given), -5.73% (inactive). With `CN(C(=O)c1ccc(NC(=O)Cc2cccc(NC(=O)C3CCN(C(=O)c4ccccc4)CC3)c2)cc1)C1CC1` the figure was -5.36% (inactive); with `Cc1nc2ccccc2nc1CC(O)(c1ccccc1)c1ccccc1`, 1.82% (inactive); with `O=C1c2ccccc2S(=O)(=O)N1CC(O)Cn1c2ccccc2c2ccccc21` (stereo not given), 2.37% (inactive). Consider `Cc1c(C#N)c2ncn(CC#N)c(=O)c2n1-c1ccccc1`, for which the inhibition was -8.35% (inactive). With `O=C(NC12CC3CC(CC(C3)C1)C2)N1CCCC(CO)C1` (stereo not given) the figure was -3.42% (inactive). With `CC(C)CCSc1ncnc2c1oc1nc3c(cc12)COC(C)(C)C3`, the inhibition was -6.65% (inactive). As to `Cc1nc(-c2ccc(F)cc2)c(CC(=O)N2CCN(S(=O)(=O)c3ccc(F)cc3)CC2)s1`, the inhibition is -5.79% (inactive).

With `Cc1ccc(/C=N/NC(=O)CSc2nc3ccccc3o2)cc1`, the inhibition is -5.43% (inactive). `CC(=O)C1=C(O)C(=O)N(c2cccnc2)C1c1ccc([N+](=O)[O-])cc1` (stereo not given): the inhibition was -4.99% (inactive). Consider `O=S(=O)(Nc1ccc(Oc2ncccn2)c(Cl)c1)c1ccc(F)cc1`, for which the inhibition was -6.2% (inactive). With `COC(=O)NC1(C(F)(F)F)NC(=O)N(C2CCCCC2)C1=O` (stereo not given) the figure was -2.81% (inactive); with `CCn1c(SCC(C)=O)nc2sc3c(c2c1=O)CCCC3`, -3.1% (inactive); with `Cc1ccc(C)c(N2CCN(S(=O)(=O)c3c(C)[nH]c(C)c3C(=O)N3CCCC3)CC2)c1`, -8.57% (inactive). With `CC(=O)C12CC(C)=C(C)CC1CC1C3CCC4=CC(=O)CCC4(C)C3CCC12C` (stereo not given) the figure was -1.14% (inactive); with `O=C(CCNS(=O)(=O)c1ccc(Br)cc1)NCC1CCCO1` (stereo not given), -3.55% (inactive); with `CCOc1ccc(CCNC(=O)COC(=O)CCS(=O)(=O)c2ccc(C)cc2)cc1OCC`, 1.09% (inactive). Take `COCc1cc(C(C)=O)ccc1OC`: the inhibition is -2.07% (inactive).

Regarding `O=C(O)c1ccc(Cn2c(=S)[nH]c3cc(Cl)ccc3c2=O)cc1`, the inhibition is -7.72% (inactive).

Regarding `Cc1ccc(N2CC(C(=O)NCCS(=O)(=O)N3CCN(c4ccccc4)CC3)CC2=O)cc1` (stereo not given), the inhibition was -3.74% (inactive). With `C=CCN(c1ccc(Cl)cc1)S(=O)(=O)c1cccc(C(=O)OCC(=O)N(C)C)c1` the figure was -6.25% (inactive); with `Cc1cccc([C@@H]2[C@@H]3C(=O)N(Cc4ccccc4)C(=O)[C@@H]3[C@]3(Cc4ccc(Cl)cc4)C(=O)N(c4cccc(Cl)c4)C(=O)N23)c1`, 3.36% (inactive); with `CCOC(=O)C1CCN(C(=O)c2ccccc2N(C)S(=O)(=O)c2ccccc2)CC1`, -3.46% (inactive). For the molecule `CCOc1ccc(NC(=O)[C@H](C)NC(=O)C2CC(=O)N(c3ccc(OC)cc3)C2)cc1` (stereo not given in full), the inhibition is -8.84% (inactive). `CCCCNc1ccc(C(=O)Nc2cccc(C)n2)cc1[N+](=O)[O-]`: the inhibition was -2.76% (inactive). With `CNC(=O)n1ccc(C(=O)N2CCCCC2)n1` the figure was -7.1% (inactive); with `Cc1ccc(S(=O)(=O)N2CCCCC2)cc1NC(=O)CCNC(=O)c1ccccc1`, -4.84% (inactive); with `CN(C(=O)c1cccc(NC(=O)Cc2cccc([N+](=O)[O-])c2)c1)C1CCCCC1`, -5.4% (inactive). With `CNC(=O)c1ccc(NC(=O)c2cccc(C(F)(F)F)c2)cc1`, the inhibition was -6.45% (inactive). As for `Cc1c(C(=O)c2cccc([N+](=O)[O-])c2)c2ccccn2c1CCC#N`, the inhibition was -0.24% (inactive). On to `Nn1cnnc1N/N=C/c1cc([N+](=O)[O-])c(Cl)cc1Cl`, for which the inhibition was -3.65% (inactive). Take `CCOC(=O)Nc1ccc(NC(=O)OCC)cc1`: the inhibition is 5.66% (inactive).

On to `C=CCn1c(SCn2nnc3ccccc3c2=O)nnc1-c1ccc(Cl)cc1`, for which the inhibition was -4% (inactive). Take `Cc1ccc(NC(=S)N(Cc2ccco2)C(C)c2cccs2)cc1` (stereo not given): the inhibition was -3.86% (inactive). Consider `C/C(CC(C)C)=N\Oc1nc(C)cc(C)n1`, for which the inhibition was -8.49% (inactive). Regarding `CC1(C)CC(=O)C=C(NC2CC(C)(C)NC(C)(C)C2)C1`, the inhibition is -0.48% (inactive).

Turning to `CCC[C@H]1CCCC/C=C\CCCC(=O)OCCN1C(=O)OC(C)(C)C`, the inhibition was 1.42% (inactive). With `CC1(C)CC(=O)C=C(NCCN2CCNCC2)C1` the figure was -10.6% (inactive); with `Cc1cc(NC(=O)CN2C(=O)NC(CC(C)C)C2=O)no1` (stereo not given), -4.65% (inactive). The result for `CCOc1ccccc1NC(=O)c1cccnc1` reads -8.44% (inactive); that for `OC(CNCC1CCCO1)Cn1c2ccc(Br)cc2c2cc(Br)ccc21` (stereo not given), -8.03% (inactive). The result for `CN(C)S(=O)(=O)c1cccc(NC(=O)COC(=O)C2(c3ccccc3F)CCCC2)c1` reads -1.97% (inactive). For the molecule `Cc1ccc(Cn2ccc(NC(=O)C3C4CCC(C4)C3C(=O)O)n2)cc1` (stereo not given), the inhibition is 6.33% (inactive). Turning to `COc1ccc(/C=C2\N=C3CCCN3C2=O)cc1`, the inhibition was -0.94% (inactive). Consider `CCOC(=O)N1CCC(c2cc(=O)n(-c3ccccc3)[nH]2)CC1`, for which the inhibition is 2.8% (inactive). For the molecule `CCOc1ccccc1C1CC(c2cccc(NS(C)(=O)=O)c2)=NN1C(=O)c1ccccc1` (stereo not given), the inhibition was -6.72% (inactive). For `COc1ccc(S(=O)(=O)N2CCC(C(=O)OCC(=O)c3ccccc3)CC2)cc1[N+](=O)[O-]`, the inhibition is 8.79% (inactive).

For `CCC1CCCCN1C(=O)CSc1nc(C)cc(C)n1` (stereo not given), the inhibition is -6.45% (inactive). As for `O=C(COc1ccc(Cl)cc1)N1CCN(c2cccc(C(F)(F)F)c2)CC1`, the inhibition was -4.75% (inactive). With `CCN(CC)Cc1csc2ccc(Br)cc12` the figure was -2.99% (inactive); with `O=C(/C=C/c1c(F)cccc1Cl)Nc1nn[nH]n1`, -8.5% (inactive). The result for `CC(C)Cn1cnc2c1c(=O)n(CC(O)c1ccccc1)c(=O)n2CC(C)C` (stereo not given) reads -3.61% (inactive); that for `Clc1ccc(C2[C@H]3CN(CC4CCCCC4)[C@H](c4ccccc4)C34CC2(c2cccnc2)C4)cn1` (stereo not given in full), -4.79% (inactive); that for `COc1cc(OC)nc(S(C)(=O)=O)n1`, 1.91% (inactive). With `COc1ccc(NC(=O)c2ccc(OC)cc2)cc1` the figure was -6.63% (inactive). Regarding `CCOc1ccc(OCC)c(NC(=O)CSc2nnc(Cn3cnc4ccccc43)n2C)c1`, the inhibition was -2.36% (inactive). On to `O=C1CS(=O)CN1c1ccc(Oc2ccccc2)cc1` (stereo not given), for which the inhibition was 24.1% (active). With `CCc1c(C)n([O-])c2c([n+]1=O)CCCCC2` the figure was -5.96% (inactive). The result for `Cc1ccc(C(=O)Nc2ccc(C)c(S(=O)(=O)N(C)C)c2)s1` reads -0.35% (inactive); that for `Cc1cccc(NC(=O)c2ccc3c(=O)n(CC4CCCO4)c(=S)[nH]c3c2)c1` (stereo not given), -0.76% (inactive); that for `Cc1ccc(C(=O)N2CCN(C(=O)N3CCOCC3)CC2)cc1`, -6.45% (inactive). The result for `S=c1[nH]nc(-c2cccnc2)n1/N=C/C(Cl)=C\c1ccccc1` reads -4.71% (inactive); that for `O=C(Nc1ccc(Br)cc1)C1CCC(=O)N1Cc1ccccc1Cl` (stereo not given), -0.49% (inactive); that for `NC1=CC(=O)C(=O)c2cccnc21`, 0.29% (inactive). Regarding `CCC1S/C(=N/N=C/c2ccco2)NC1=O` (stereo not given), the inhibition was -2.12% (inactive). Regarding `N#Cc1c(NC(=O)C2CCCO2)sc2c1CCCCC2` (stereo not given), the inhibition is -9.66% (inactive). On to `O=c1c([N+](=O)[O-])cc(C(F)(F)F)cn1Cc1cccc(Cl)c1`, for which the inhibition was 8.36% (inactive).

As to `O=C1N[C@@H](c2ccccc2)COC(=O)[C@H](Cc2ccc(F)cc2)C/C=C\C[C@@H]1CC(=O)N(CCO)Cc1ccccc1`, the inhibition was -2.05% (inactive).

As for `C=CC1=C(C(=O)O)N2C(=O)[C@@H](NC(=O)/C(=N\OCC(=O)O)c3csc(N)n3)[C@H]2SC1`, the inhibition is 88.6% (active). Take `COC(=O)C[C@@H]1CC[C@@H]2[C@H](COc3ccc(NC(=O)c4cccc(F)c4)cc3C(=O)N2C)O1`: the inhibition was 6.24% (inactive). With `CC(C)C(NC(=O)C1CCC(C(C)(C)C)CC1)C(=O)NCCCN1CCCCC1` (stereo not given) the figure was 8.08% (inactive); with `O=C(CSc1ncn[nH]1)N/N=C/c1ccc(F)cc1`, 0.56% (inactive). On to `O=C(CSc1nnc(-c2ccncc2)n1C1CCCCC1)Nc1ccccc1`, for which the inhibition is -6.62% (inactive). The result for `CC1(C(=O)NCc2ccccc2)CSCC(=O)N1CCCN1CCOCC1` (stereo not given) reads -9.79% (inactive). With `CCOC(=O)[C@]12CCCC=C1N(CCCOC)C(=O)[C@@H]2CC(=O)N1CCOCC1` the figure was -3.38% (inactive); with `COc1cc(NC(=O)COC(=O)c2ccc([N+](=O)[O-])s2)cc(OC)c1OC`, -0.3% (inactive); with `C=CCOc1ccccc1/C=N/NC(=O)Cc1ccccc1`, -8.16% (inactive).

Turning to `CN(CC(=O)NC1CCCCC1)S(=O)(=O)c1ccc(Br)s1`, the inhibition was -5.25% (inactive). With `CN(CC(=O)Nc1ccccc1Cl)C(=O)COc1cccc2c1OC(C)(C)C2`, the inhibition is 3.1% (inactive). The result for `Cc1nc2ccc(NC(=O)c3cccc(S(=O)(=O)N4CCOCC4)c3)cc2s1` reads -12.2% (inactive); that for `CC(C)Oc1ccc(CC(=O)NNC(=S)Nc2ccc(Br)cc2)cc1`, -9.3% (inactive). The result for `CC1Oc2ccccc2N(Cc2cccnc2)C1=O` (stereo not given) reads -5.05% (inactive); that for `O=C(NCc1cccnc1)c1cc(C2CCCCN2C(=O)CCc2ccccc2)on1` (stereo not given), -6.35% (inactive); that for `NC1=NN(c2cccc(C(=O)O)c2)C(=O)C1`, -3.09% (inactive).

For `O=C(CSc1ccccc1)Nc1cccc(S(=O)(=O)N2CCOCC2)c1`, the inhibition is 3.57% (inactive). With `COc1ccccc1CCNC(=O)CN1C(=O)NC2(CCCC2)C1=O` the figure was 5.92% (inactive).
